From PubChem BioAssay (NCI)
Where “and” joins values, the source holds several entries; their conditions need not be identical. Identical values can stand only once. This is part of a sample that, as a whole, favours compounds with a hit. Of some 83,000 tested, about 20% had one in any assay.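 A percent growth of 40 corresponds to 60% growth inhibition; 0 means no net growth; -100 means all cells died. Active threshold: below 10.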 Calls of active or inactive are those of the source.

test system: MDA-MB-468 breast; test: NCI-60 one-dose screen, 48 h (100 = growth as untreated, 0 = no growth, -100 = all killed); details: 10 µM unless noted

Structure (SMILES) | growth
Cc1ccc(=O)n(-c2ccc(Br)cc2F)c1 | 102% (inactive)
C=C(C)[C@@H]1CC[C@]2(C(=O)NCC#CCN3CCN(C)CC3)CC[C@]3(C)[C@H](CC[C@@H]4[C@@](C)(CCC#N)[C@H](C(=C)C)CC[C@]43C)[C@@H]12 | 18.7% (inactive)
CC(C)N1CCN(c2ccncc2S(=O)(=O)N2CCN(C)CC2)CC1 | 94.3% (inactive)
C=C(C)[C@@H]1CC[C@]2(CO)CC[C@]3(C)[C@H](CC[C@@H]4[C@@]5(C)CCCNC(C)(C)[C@@H]5CC[C@]43C)[C@@H]12 | 11.7% (inactive)
N#CC1=C(N)Oc2c(c(N)nn2-c2ccccc2)C1c1ccc(Cl)cc1 (stereo not given) | 117% (inactive)
COc1cc(NC(=O)CSc2nc3ccccc3c(=O)n2CCc2ccccc2)cc(OC)c1OC | 29.9% (inactive)
COc1cc2ncnc(Nc3ccc(F)c(Cl)c3)c2cc1OCC(=O)N1CCN(c2ccccc2)CC1 | -17.5% (active)
O=C(Nc1ccc(Cl)cc1)Oc1c(Cl)c(Cl)c(Cl)c(Cl)c1Cl | 106% (inactive)
O=C1Nc2ccc(Br)cc2C12Oc1ccccc1C1CC(c3ccc(F)cc3)=NN12 (stereo not given) | 82.1% (inactive)
Cc1sc2nc(NCCc3cccs3)[nH]c(=O)c2c1C | 82.4% (inactive)
NC(=Nc1ccccc1)SCCCSC(N)=Nc1ccccc1 | 85.8% (inactive)
C=C(C)[C@@H]1CC[C@]2(C)[C@H](CC=C3[C@@H]4CC(C)(C)CC[C@]4(C(N)=O)CC[C@]32C)[C@@]1(C)CCC#N | 15.1% (inactive)
CN=C1C=C/C(=N/N=c2/ccn(O)cc2C)C=C1C | 83.1% (inactive)
COc1cc(C(=O)/C=C/c2cccc(Nc3ccnc4cc(Cl)ccc34)c2)cc(OC)c1OC | -49.5% (active)
CC[C@H](C)C(=O)O[C@H]1C[C@@H](C)C=C2C=C[C@H](C)[C@H](CC[C@@H]3C[C@@H](O)CC(=O)O3)[C@H]21 | 103% (inactive)
CCN(CC)CCCCCCNc1ccnc2cc(Cl)ccc12 | 61.1% (inactive)
O=c1c2cccc3c(Nc4c(F)cccc4F)ccc(c32)c2nc3ccccc3n12 | -33.5% (active)
COc1ccc(/C=C/C(=O)c2ccc(OC)c(OC)c2)cc1O | 65.6% (inactive)
CC12CCC(O)CC1=CCC1C2CCC2(C)C3=NN=CC3CC12 (stereo not given) | 92.1% (inactive)
Cc1ccc(C2=NN(C)C(=O)C3(CCCC3)C2)cc1 | 98.7% (inactive)

Structure (SMILES) | growth
NC(=S)N/N=C(\c1ccc(Br)cc1)C1CC1 | 20% (inactive) and 19% (inactive)
O=C1c2cccnc2C(=O)c2c1c(C(=O)OCCCN1CCCCC1)c1ccccn21 | 31.6% (inactive)
O=C(Nc1cccc(Cn2c(=O)[nH]c3ccc(Oc4ncccn4)cc3c2=O)c1)c1cccc(F)c1 | 49.8% (inactive)
CCNC(=O)Oc1ccc(/C(=C(\C)c2ccccc2)c2ccc(OCCCN(C)C)cc2)cc1 | 86.6% (inactive)
Cc1ccc2c(n1)C(=O)C(Cl)=C(Nc1ccccc1C(C)C)C2=O | 34.9% (inactive)
Cc1nnc(Nc2ccc(NC(=O)Nc3ccc(Cl)cc3)cc2)c2ccccc12 | 6.44% (active)
COc1ccc2c(c1)N(CCO)C1=C(C(=O)OC1)C2c1cccc(Br)c1 (stereo not given) | 12.9% (inactive)
O=C(O)CNC1=C(Cl)C(=O)c2ccccc2C1=O | 109% (inactive)
CCCCCN(CCCCC)C(C)C(O)c1ccc2cc(Cl)c3ccccc3c2c1 (stereo not given) | 91% (inactive)
COC1=CC(c2ccc[nH]2)=N/C1=C\c1[nH]c(C)c(C(=O)CCC(=O)Oc2ccc3c(c2)CCC2C3CC[C@]3(C)[C@@H](O)CC[C@@H]23)c1C (stereo not given in full) | 39.4% (inactive)
COc1ccc(-c2nc(SCC(C)C)nc(N/N=C\c3cccc([N+](=O)[O-])c3)c2C#N)cc1 | 58.1% (inactive)
Clc1ccc(N/N=C(\c2ccccc2)c2ccccn2)nc1 | -24.9% (active)
Cc1ccc(-c2csc(NC(=O)c3ccccc3CN3C(=O)c4ccccc4C3=O)n2)cc1 | 92.1% (inactive)
NC1=CC(=O)c2cccnc2C1=O | -50.8% (active)
COC1=CC(c2ccc[nH]2)=N/C1=C\c1[nH]c(C)c(CC(=O)OCc2ccccc2)c1C | -24.6% (active)
Cc1c2cnccc2c(C)c2c1c1cc(O)ccc1n2C(C)C | 24.3% (inactive)
COc1ccc(-c2cn(-c3ccc(Cl)cc3)c(SCC(=O)c3ccc([N+](=O)[O-])cc3)n2)cc1 | 71.2% (inactive)
Clc1ccccc1Nc1nnc(-c2ccncc2)s1 | 110% (inactive)
COc1cc(-c2nn(-c3cccc(NC(=O)CCN4CCN(c5ccccc5)CC4)c3)cc2-c2ccncc2)ccc1Cl | 28.8% (inactive)
C[C@H]1[C@H]2[C@H]3CC[C@@H]4[C@@]5(C)CC[C@H](O)C(C)(C)[C@@H]5CC[C@@]4(C)[C@]3(C)CC[C@]23CO[C@]1(C)[C@@H](C(=O)/C=C\c1ccco1)C3 | 19.3% (inactive)
